# The list is not random: actives were taken first. Their share in the collection is about 4%.
# CF NFkB inh: inhibitors of PAF-induced NF-kB signaling, primary screen, cell-based, GFP fluorescence, uHTS | KKLEB NF-kB-GFP reporter, GFP fluorescence overnight | inhibition, % at 5 µM | 360,000 tested, 0.86% active | AID 588850, 2011;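 active means at least 50% inhibition at 5 µM, scaled per plate between neutral and stimulator controls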;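 further: PAF is a Pseudomonas aeruginosa culture filtrate used as stimulus; plate controls were PAF-stimulated DMSO wells for no effect and unstimulated DMSO wells for full effect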
# KKLEB tox: cytotoxicity in KKLEB CF airway cells, primary screen, cytotoxicity control for CF NF-kB inhibitor project, cell-based, uHTS, fluorescence assay plates; 360,000 tested, 0.36% active; activity change (cytotoxicity), % at 5 µM; KKLEB CF airway cells viability, ATPlite luminescence, overnight; hits give low values; cells stimulated with P. aeruginosa culture filtrate; AID 602141, 2011;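 active means corrected activity change at or below -50% at 5 µM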
# TWEAK Fn14 block: inhibitors of TWEAK-Fn14 signaling, primary screen, luciferase reporter cells, uHTS | AID 1159606, 2016 | inhibition, % at 10 µM | TWEAK-stimulated Fn14 reporter cells, luciferase luminescence, 8 h | 360,000 tested, 2% active; in the data active means inhibition above about 50%
# HIF-2a inh: HIF-2a reporter inhibitors, primary screen, luminescence, 786-0 RCC cells. 786-0 RCC cells HIF-2a reporter, luciferase luminescence, overnight. inhibition, % at 18.8 µM. 360,000 tested, 0.72% active;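 active means inhibition of the luminescence signal of 40% or more relative to plate controls, in a single-dose primary screen at 18.75 µM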
# TROY signal inh: inhibitors of TROY-driven NF-kB signaling, primary screen, Q293 LMP1-TROYcd cells, NF-kB luciferase, uHTS; Q293 LMP1-TROYcd NF-kB luciferase reporter, 4 h; inhibition, % at 10 µM; 360,000 tested, 0.98% active;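 active means compounds whose plate-normalised and pattern-corrected inhibition of the luciferase reporter signal at the single screening dose is 50% or more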
# Peg3 prom inh: Peg3 promoter-driven luciferase inhibitors, primary screen, cell-based, HeLa, luciferase luminescence | HeLa PEG-Prom luciferase reporter, overnight | inhibition, % at 20 µM | AID 588405, 2011 | 360,000 tested, 1.7% active;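 active means inhibition of at least 50% at 20 µM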
# Mdm2-MdmX confirm: retested Mdm2-MdmX interaction blockers, confirmation, cell-based, luminescence, single concentration, set 2; inhibition, % at 8 µM; AID 504601, 2011; shares compounds with HIF-2a inh; 740 tested, 99% active; SaOS-2 split-luciferase Mdm2/MdmX complementation;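 active means mean inhibition of the luminescence signal across two replicates at or above 26 percent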
# Target sequence (O15151 whole entry, looked up): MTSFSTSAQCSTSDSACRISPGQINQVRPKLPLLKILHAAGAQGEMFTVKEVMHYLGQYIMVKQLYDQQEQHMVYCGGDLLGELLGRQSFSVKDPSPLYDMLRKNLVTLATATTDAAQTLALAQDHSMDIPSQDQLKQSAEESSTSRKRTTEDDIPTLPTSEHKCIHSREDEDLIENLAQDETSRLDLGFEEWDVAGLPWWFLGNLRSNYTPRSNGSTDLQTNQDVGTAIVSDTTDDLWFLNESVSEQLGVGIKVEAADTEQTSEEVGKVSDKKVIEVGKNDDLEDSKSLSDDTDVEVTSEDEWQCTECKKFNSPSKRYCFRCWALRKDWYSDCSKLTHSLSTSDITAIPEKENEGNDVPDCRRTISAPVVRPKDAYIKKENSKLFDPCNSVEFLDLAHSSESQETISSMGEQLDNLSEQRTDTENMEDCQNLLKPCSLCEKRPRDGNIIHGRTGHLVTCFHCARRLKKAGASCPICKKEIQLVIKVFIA
# Target sequence (Q00987 whole entry, looked up): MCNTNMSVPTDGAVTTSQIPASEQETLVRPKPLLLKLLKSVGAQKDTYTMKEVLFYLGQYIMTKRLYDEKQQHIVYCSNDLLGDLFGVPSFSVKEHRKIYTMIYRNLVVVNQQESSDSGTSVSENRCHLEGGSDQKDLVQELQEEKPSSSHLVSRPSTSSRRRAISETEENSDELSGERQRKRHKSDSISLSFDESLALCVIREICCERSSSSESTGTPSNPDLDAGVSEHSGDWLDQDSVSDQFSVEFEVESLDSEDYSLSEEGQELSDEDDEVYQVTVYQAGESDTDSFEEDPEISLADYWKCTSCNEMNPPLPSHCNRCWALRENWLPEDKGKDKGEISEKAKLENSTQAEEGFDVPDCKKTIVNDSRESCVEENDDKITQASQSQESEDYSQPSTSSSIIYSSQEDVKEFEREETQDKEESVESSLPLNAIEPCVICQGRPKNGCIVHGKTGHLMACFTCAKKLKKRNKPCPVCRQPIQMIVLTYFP
# HIF-2a conf: HIF-2a reporter inhibitor retest, confirmation, luminescence, 786-0 RCC cells; shares compounds with HIF-2a inh; HIF-2a luciferase reporter luminescence, overnight; inhibition, % at 18.8 µM; 1,800 tested, 56% active; AID 651580, 2012;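 active means mean inhibition across four replicates of at least 40 percent at the single tested concentration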
# HIF-1a counter: HIF-1a luciferase reporter signal reduction – MiaPaCa-2 cells, single concentration, counter-screen for HIF-2a inhibitor project, confirmation. shares compounds with HIF-2a inh. MiaPaCa-2 HIF-1a luciferase reporter, desferoxamine, overnight. inhibition, % at 18.8 µM. 1,800 tested, 72% active;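 active means mean inhibition of the reporter signal across four replicates at the single tested dose of 50% or more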
# Numbers without * were called inactive; x = not tested or not shown.
SMILES,CF NFkB inh,KKLEB tox,TWEAK Fn14 block,HIF-2a inh,TROY signal inh,Peg3 prom inh,Mdm2-MdmX confirm,HIF-2a conf,HIF-1a counter
O=C1c2ccccc2-c2onc3ccc(Oc4ccccc4)c1c23,85*,-83*,56*,-6,-7,104*,103*,x,x
O=C(NCc1ccccc1)C1c2ccccc2OCC(=O)N1Cc1ccccc1 (configuration not stated),x,x,-3,6,-13,x,x,x,x
CC(C)(C)c1ccc(C(=O)N2CCCCCC2=O)cc1,6,-4,45,89*,32,35,x,95*,82*
COc1ccc(Br)cc1[C@H]1[C@H]2C=CC[C@@H](C)[C@@H]2C(=O)N1Cc1ccccc1,47,-30,8,44*,16,22,x,33,46
CC(=O)c1cc2c(cc1NS(=O)(=O)c1ccccc1Br)OCO2,-4,-1,36,12,-53,15,x,x,x
CC1CCC(C(C)C)C(OC(=O)Cn2c(-c3ccc(Cl)cc3)[n+](C)c3ccccc32)C1 (configuration not stated),56*,-58*,59*,-65,19,76*,100*,x,x
CC(C)C[C@H](NC(=O)c1nc[nH]c1C(=O)N1CCN(C(=O)OC(C)(C)C)CC1)C(=O)OC(C)(C)C,19,-10,-3,-11,2,-4,99*,x,x
COc1ccc(C(=O)NCc2nnc(SCC(=O)NCc3ccco3)o2)cc1,-12,-2,1,7,-12,-3,x,x,x
CCOc1ccc(N2C(=O)/C(=C/c3cc(OC)c(OC)c(OC)c3)N(CC(=O)OC)C2=S)cc1,34,-12,-2,48*,-31,42,x,30,47
COc1ccc(OCc2cc(=O)c3ccc4c(c3o2)C=CC(C)(C)O4)cc1OC,11,20,10,-7,36,1,x,x,x
COc1ccc(Nc2nc(NCCN3CCOCC3)nc(Nc3ccc(OC)cc3)n2)cc1,-14,-14,3,14,-3,23,x,x,x
CC(C)n1c(/C=C/[C@@H](O)C[C@@H](O)CC(=O)O)c(-c2ccc(F)cc2)c2ccccc21,46,-3,14,39*,-5,28,x,20,-39
O=c1c(-c2ccccc2)c(O)c2cccc3c2n1CCC3,12,-23,-3,10,18,-22,x,x,x
Cc1ccccc1-c1nnc(SCC(=O)Nc2ccc3c(c2)OCCO3)n1N,15,-4,9,-17,-2,-10,x,x,x
CN(C)S(=O)(=O)c1cccc(C(=O)Nc2ccc(S(=O)(=O)N3CCCC3)cc2)c1,8,-3,8,7,-7,19,x,x,x
Cc1ccc2nc(SCC(=O)c3c(C)[nH]c4ccccc34)[nH]c2c1,0,-5,-10,-156,4,-51,x,x,x
O=C(NC1CC1)c1cccc(NC(=O)C2CCN(S(=O)(=O)c3ccccc3C(F)(F)F)CC2)c1,1,0,-12,12,14,8,x,x,x
O=C(CCN1C(=O)/C(=C/c2ccccc2)SC1=S)NCCc1ccc(O)cc1,-3,-4,-5,25,-19,95*,102*,x,x
Cc1ccc(S(=O)(=O)Nc2cccc3cccnc23)cc1,57*,6,107*,81*,79*,109*,103*,66*,-179
